Reference: PubChem BioAssay AID1851 (National Center for Advancing Translational Sciences (NCATS), 2009)
In all, about 16,000 compounds went through this assay and about 4,000 (25%) were called active. Another 26% or so got no clear call; they are omitted. Calls come from the whole dose curve; as a rule, active = well fitted curve in the direction sought with a large enough effect; inconclusive = small, poorly fitted or top-dose-only effect, or effect the other way; inactive = no such curve, though single readings can be large or run the other way. Not all results are given here.

The compounds below were run against Cytochrome P450 2C9 (Homo sapiens) (UniProt P11712) (assay: Cytochrome panel assay with activity outcomes). Conditions: recombinant CYP, pro-luciferin dealkylation, luminescence, p450-cyp2c9; series mostly up to 57.1 µM; activity, negative = inhibition: at the top concentration.
Sequence of Cytochrome P450 2C9 (Homo sapiens) (P11712 whole entry, looked up): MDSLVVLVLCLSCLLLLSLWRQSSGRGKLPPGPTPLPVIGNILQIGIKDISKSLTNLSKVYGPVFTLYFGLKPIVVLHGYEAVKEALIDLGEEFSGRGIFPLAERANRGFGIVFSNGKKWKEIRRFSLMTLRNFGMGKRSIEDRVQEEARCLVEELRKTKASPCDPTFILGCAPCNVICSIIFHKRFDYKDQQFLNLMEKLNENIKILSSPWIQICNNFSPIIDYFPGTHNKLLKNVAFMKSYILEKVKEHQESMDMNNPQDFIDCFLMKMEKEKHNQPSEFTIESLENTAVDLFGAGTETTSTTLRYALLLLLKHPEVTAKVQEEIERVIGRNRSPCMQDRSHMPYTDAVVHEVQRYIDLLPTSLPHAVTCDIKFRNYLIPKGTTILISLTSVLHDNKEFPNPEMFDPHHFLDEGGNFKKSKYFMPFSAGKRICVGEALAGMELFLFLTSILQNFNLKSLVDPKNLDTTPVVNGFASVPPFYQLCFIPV
% is set by controls: 0 for no effect and ±100 for the full control effect.

activity, negative = inhibition, inactive:
OC[C@@H]1O[C@@H](N2CCN([C@@H]3O[C@@H](CO)[C@@H](O)[C@H](O)[C@H]3O)CC2)[C@@H](O)[C@H](O)[C@H]1O 7.18% [at 11.4 µM]
Cc1ccccc1-c1cc(N(C)C)ncn1 9.36% [at 2.29 µM]
CCOC(=O)N/N=C\c1ccc([N+](=O)[O-])o1 18.8%
Cc1ccc(-n2ncc3c2ncn2nc(-c4ccco4)nc32)c(C)c1 -11.5%
C[N+](C)(CCCCCC[N+](C)(C)CCCN1C(=O)c2cccc3cccc(c23)C1=O)CCCN1C(=O)c2cccc3cccc(c23)C1=O 10.1%
COc1ccc(C2=Nc3cccc4cccc(c34)N2)cc1 -5.7%
CCOC(=O)CCCNC(=O)CCCNC(=O)C(c1ccccc1)c1ccccc1 -21.3%
CN(C)c1nc(N)c(C(=O)N=C(N)N)nc1Cl -9.29%
CC(C)NC(=O)N1CCCC2(CCN(C(=O)c3cccc(F)c3)CC2)C1 24.4%
COc1ccc2c(c1OC)C(=O)N(C(C)C(=O)O)C2=O (stereo not drawn) 9.64%
CCN(CC)CCN1c2ccccc2Sc2ccc3ccccc3c21 0.978% [at 11.4 µM]
Nc1nc(SCC(=O)O)[nH]c(=O)c1N -6.53% [at 11.4 µM]
O=C(N/N=C/c1ccccn1)c1ccc(Br)o1 -46.8%
c1cncc(CNc2nc(-c3ccoc3)nc3ccccc23)c1 0.547% [at 2.29 µM]
Cc1cccc(NC(=S)N2CCC(N(C)CC3CCCO3)CC2)c1C (stereo not drawn) -8.61%
CO[C@@H]1COC(=O)[C@H](CCSC)NC(=O)C/C=C\[C@@H](C)COC(=O)[C@@H]2CCCN2C(=O)C/C=C\[C@H]1C 13.2% [at 11.4 µM]
CCNC(=S)N1CC(C)OC(C)C1 (stereo not drawn) -4.79%
CC1Cc2ccccc2N1C(=O)CSCC(=O)O (stereo not drawn) -1.23%
O=C(c1cccc(F)c1)N1CCC[C@@]2(CCN(c3ccccc3)C2)C1 4.38%
O=c1c(-c2ccccc2)nc2cnc(N3CCOCC3)nc2n1-c1ccccc1 -26%
CN(CCCNC(=O)C1CCC(=O)N1Cc1ccccc1Cl)c1ccccc1 (stereo not drawn) -22.6%
OC[C@H]1NC[C@@H](O)[C@@H](O)[C@H]1O -27%
CCc1ccc(-c2ccc(C(=O)C(F)(F)F)[nH]2)cc1 -28.7%
O=C(NC1(C(F)(F)F)C(=O)Nc2c1c(=O)[nH]c(=O)n2-c1ccc(F)cc1)c1cccnc1 (stereo not drawn) -9.59%
Cc1cnc(CNc2ncncc2-c2ccc(C(=O)N(C)C)cc2)cn1 26.6% [at 2.29 µM]
Cc1noc(C)c1-c1ccc2ncnc(NCc3cccs3)c2c1 -7.45% [at 2.29 µM]
CN(C)CC/C=C1\c2ccccc2Sc2ccc(Cl)cc21 -4.11% [at 25.6 µM]
CC[C@H](NC(=O)c1c(C)c(-c2ccccc2)nc2ccccc12)c1ccccc1 -5.92%

AC50, active:
O=C(c1cccc(F)c1)N1CCC2(CC1)CCN(c1ncccn1)CC2 12.6 µM
COC(=O)c1sccc1-c1ccc(C(=O)Nc2cccc(Cl)c2)o1 10 µM
Cc1ccc(-n2nnnc2-c2cnc3ccc(Cl)cc3c2-c2ccccc2)cc1 8.91 µM
Cc1ccccc1Cn1nc(C)c(NC(=O)c2sc3ccccc3c2Cl)c1C 7.08 µM
Cn1cc(-c2nc3cnc(N4CCNCC4)nc3n(C3CC3)c2=O)c2ccccc21 3.98 µM
COc1ccc(C(=O)c2ccc(OC)c(OC)c2)cc1OC 11.2 µM
CCOc1cc(C2CC(=O)c3c(ccc4ccccc34)N2)ccc1O (stereo not drawn) 3.16 µM
COC(=O)CC[C@@H](C)[C@H]1CC[C@H]2[C@H]3CC[C@H]4C[C@@H]5CC[C@@]4(C)C3(O5)[C@@H](Br)[C@@H](Br)[C@@]12C 2.51 µM
O=S(=O)(c1cccc2nsnc12)N1CCCC1 3.55 µM
COc1ccc(-c2nc3cnc(Oc4cccc(Cl)c4)nc3n(C[C@H]3CCCO3)c2=O)cc1 5.01 µM
CCOc1cccc(/C(O)=C2/C(=O)C(=O)N(Cc3cccnc3)C2c2ccco2)c1 (stereo not drawn) 1.58 µM
Cc1cc(NC(=O)COC(=O)c2ccc(S(=O)(=O)N3CCCc4ccccc43)cc2)no1 3.55 µM
CC(C)Cn1c(N)c(C(=O)CSc2ccc3c(c2)OCCO3)c(=O)n(C)c1=O 3.55 µM
Cc1ccc(OCCOCCn2ccnc2)c(Br)c1 0.501 µM

AC50, inactive:
O=c1[nH]c(=O)n([C@@H]2C[C@H](O)[C@H](CO)O2)cc1C(F)(F)F
